Assay results as given in PubChem BioAssay AID1159580 (chemical genetic matrix, 2015).
Among all 5,500 compounds or so, about 2,000 (36%) were called active. Roughly 18% stayed inconclusive and do not appear here. Rule as the data show it: active = normalized growth mostly below about 0.91 (no sharp cut-off); inconclusive = no clear call, values can overlap the other calls; inactive = mostly above about 0.92. Some of the results follow.

Experiment: chemical genetic growth profiling, strain panel (AID 1159580);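 also: tested at 20 µM; growth read once vehicle control cultures reached saturation at 30 °C; 1 = growth at the plate median or of vehicle wells; lower values mean less growth of the strain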
Details: growth OD

Measured: normalized growth

CC(CN(C)C)CN1c2ccccc2Sc2ccccc21 (configuration not stated)
active: S. cerevisiae deletion strains, locus YLR039C, strain RIC1, hits give low values 1.34 [resistant] | S. cerevisiae deletion strains, locus YLR262C, strain YPT6, hits give low values 1.44 [resistant]
inactive: S. cerevisiae deletion strains, locus YJR075W, strain HOC1, hits give low values 0.986 | S. cerevisiae deletion strains, locus YKL009W, strain mrt4, hits give low values 0.99 | S. cerevisiae deletion strains, locus YKL068W, hits give low values 0.981 | S. cerevisiae deletion strains, locus YKL085W, strain MDH1 (second series), hits give low values 1.01 | S. cerevisiae deletion strains, locus YKL085W, strain MDH1, hits give low values 1.01 | S. cerevisiae deletion strains, locus YKL160W, strain elf1, hits give low values 1.01 | S. cerevisiae deletion strains, locus YKL190W, strain CNB1, hits give low values 0.999 | S. cerevisiae deletion strains, locus YKR001C, strain vps1, hits give low values 0.991 | S. cerevisiae deletion strains, locus YKR026C, strain gcn3, hits give low values 1.02 | S. cerevisiae deletion strains, locus YKR091W, strain srl3, hits give low values 1.02 | S. cerevisiae deletion strains, locus YLL001W, strain dnm1, hits give low values 1.02 | S. cerevisiae deletion strains, locus YLL026W, hits give low values 1.02 | S. cerevisiae deletion strains, locus YLL041C, strain sdh2, hits give low values 1.01 | S. cerevisiae deletion strains, locus YLR027C, strain aat2, hits give low values 1.02 | S. cerevisiae deletion strains, locus YLR058C, strain SHM2, hits give low values 0.985 | S. cerevisiae deletion strains, locus YLR102C, strain apc9, hits give low values 0.993 | S. cerevisiae deletion strains, locus YLR113W, strain HOG1, hits give low values 0.988 | S. cerevisiae deletion strains, locus YLR221C, strain rsa3, hits give low values 1.02 | S. cerevisiae deletion strains, locus YLR258W, strain gsy2, hits give low values 1.02 | S. cerevisiae deletion strains, locus YLR262C, strain YPT6 (second series), hits give low values 1.1 | S. cerevisiae deletion strains, locus YLR268W, strain sec22, hits give low values 0.918 | S. cerevisiae deletion strains, locus YLR320W, strain mms22, hits give low values 1.01 | S. cerevisiae deletion strains, locus YLR330W, strain CHS5, hits give low values 0.999 | S. cerevisiae deletion strains, locus YLR342W, strain FKS1 (second series), hits give low values 0.888 | S. cerevisiae deletion strains, locus YLR342W, strain FKS1, hits give low values 1.03 | S. cerevisiae deletion strains, locus YLR357W, strain rsc2, hits give low values 1.04 | S. cerevisiae deletion strains, locus YLR370C, strain arc18, hits give low values 1.02 | S. cerevisiae deletion strains, locus YLR371W, strain rom2, hits give low values 0.994 | S. cerevisiae deletion strains, locus YLR384C, strain iki3, hits give low values 1.02 | S. cerevisiae deletion strains, locus YLR418C, strain cdc73, hits give low values 0.874 | S. cerevisiae deletion strains, locus YML016C, strain PPZ1, hits give low values 0.992 | S. cerevisiae deletion strains, locus YML032C, strain rad52, hits give low values 0.968 | S. cerevisiae deletion strains, locus YML120C, strain ndi1, hits give low values 0.998 | S. cerevisiae deletion strains, locus YML124C, strain tub3, hits give low values 0.995 | S. cerevisiae deletion strains, locus YMR058W, strain fet3, hits give low values 1.01 | S. cerevisiae deletion strains, locus YMR078C, strain ctf18, hits give low values 0.985 | S. cerevisiae deletion strains, locus YMR125W, strain sto1, hits give low values 1.02 | S. cerevisiae deletion strains, locus YMR129W, hits give low values 1.02 | S. cerevisiae deletion strains, locus YMR205C, strain PFK2, hits give low values 1.03 | S. cerevisiae deletion strains, locus YMR223W, strain ubp8, hits give low values 0.98 | S. cerevisiae deletion strains, locus YMR231W, strain pep5, hits give low values 1.03 | S. cerevisiae deletion strains, locus YMR263W, strain SAP30, hits give low values 0.978 | S. cerevisiae deletion strains, locus YMR307W, strain GAS1, hits give low values 1.03 | S. cerevisiae deletion strains, locus YNL067W, strain RPL9B, hits give low values 0.967 | S. cerevisiae deletion strains, locus YNL071W, strain lat1, hits give low values 1.02 | S. cerevisiae deletion strains, locus YNL128W, strain TEP1, hits give low values 0.988 | S. cerevisiae deletion strains, locus YNL153C, strain GIM3, hits give low values 0.953 | S. cerevisiae deletion strains, locus YNL183C, strain NPR1, hits give low values 0.948 | S. cerevisiae deletion strains, locus YNL209W, strain ssb2, hits give low values 1.02 | S. cerevisiae deletion strains, locus YNL233W, strain BNI4, hits give low values 0.969 | S. cerevisiae deletion strains, locus YNL248C, strain rpa49, hits give low values 1.02 | S. cerevisiae deletion strains, locus YNL250W, strain rad50, hits give low values 0.985 | S. cerevisiae deletion strains, locus YNL271C, strain bni1, hits give low values 0.992 | S. cerevisiae deletion strains, locus YNL298W, strain CLA4, hits give low values 0.991 | S. cerevisiae deletion strains, locus YNL307C, strain MCK1, hits give low values 0.974 | S. cerevisiae deletion strains, locus YNL322C, strain KRE1 (second series), hits give low values 1.04 | S. cerevisiae deletion strains, locus YNL322C, strain KRE1, hits give low values 0.998 | S. cerevisiae deletion strains, locus YNR049C, strain mso1, hits give low values 1.04 | S. cerevisiae deletion strains, locus YNR052C, strain pop2, hits give low values 0.974 | S. cerevisiae deletion strains, locus YOL006C, strain TOP1, hits give low values 0.922 | S. cerevisiae deletion strains, locus YOL012C, strain htz1 0.837 | S. cerevisiae deletion strains, locus YOL147C, strain pex11, hits give low values 0.996 | S. cerevisiae deletion strains, locus YOR001W, strain rrp6, hits give low values 1.01 | S. cerevisiae deletion strains, locus YOR061W, strain CKA2, hits give low values 0.996 | S. cerevisiae deletion strains, locus YOR069W, strain VPS5, hits give low values 0.984 | S. cerevisiae deletion strains, locus YOR070C, strain gyp1, hits give low values 1.02 | S. cerevisiae deletion strains, locus YOR080W, strain dia2, hits give low values 1.02 | S. cerevisiae deletion strains, locus YOR083W, strain WHI5, hits give low values 0.987 | S. cerevisiae deletion strains, locus YOR106W, strain vam3, hits give low values 1.05 | S. cerevisiae deletion strains, locus YOR136W, strain idh2, hits give low values 0.987 | S. cerevisiae deletion strains, locus YOR144C, strain elg1, hits give low values 0.993 | S. cerevisiae deletion strains, locus YOR184W, strain ser1, hits give low values 1.02 | S. cerevisiae deletion strains, locus YOR231W, strain MKK1, hits give low values 0.997 | S. cerevisiae deletion strains, locus YOR265W, strain rbl2, hits give low values 1.03 | S. cerevisiae deletion strains, locus YOR270C, strain vph1, hits give low values 1.08 | S. cerevisiae deletion strains, locus YOR290C, strain snf2, hits give low values 1.02 | S. cerevisiae deletion strains, locus YOR316C, strain cot1, hits give low values 0.992 | S. cerevisiae deletion strains, locus YPL051W, strain arl3, hits give low values 0.996 | S. cerevisiae deletion strains, locus YPL055C, strain LGE1, hits give low values 0.992 | S. cerevisiae deletion strains, locus YPL078C, strain atp4, hits give low values 1.01 | S. cerevisiae deletion strains, locus YPL106C, strain sse1, hits give low values 1.03 | S. cerevisiae deletion strains, locus YPL240C, strain hsp82, hits give low values 0.997 | S. cerevisiae deletion strains, locus YPL241C, strain CIN2, hits give low values 0.999 | S. cerevisiae deletion strains, locus YPL256C, strain CLN2, hits give low values 0.99 | S. cerevisiae deletion strains, locus YPR119W, strain clb2, hits give low values 0.997 | S. cerevisiae deletion strains, locus YPR141C, strain kar3, hits give low values 0.983 | S. cerevisiae deletion strains, locus YPR163C, strain tif3, hits give low values 0.966 | S. cerevisiae deletion strains, locus YPR167C, strain met16, hits give low values 0.99 | S. cerevisiae deletion strains, strain wtn01, hits give low values 0.968 | S. cerevisiae strains, strain wild type, hits give low values 0.992
